Experiments:
[1] = biological target: Mitogen-activated protein kinase kinase kinase kinase 4 (Homo sapiens) (UniProt O95819); details: at 1 µM;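 note: reported figure is an averaged inhibition value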
[2] = biological target: Dual specificity mitogen-activated protein kinase kinase 1 (Homo sapiens) (UniProt Q02750); details: at 0.1 µM
[3] = biological target: Dual specificity mitogen-activated protein kinase kinase 1 (Homo sapiens) (UniProt Q02750); details: at 1 µM
[4] = biological target: Misshapen-like kinase 1 (Homo sapiens) (UniProt Q8N4C8); details: at 0.1 µM
Sequence of Misshapen-like kinase 1 (Homo sapiens) (Q8N4C8 whole entry, looked up): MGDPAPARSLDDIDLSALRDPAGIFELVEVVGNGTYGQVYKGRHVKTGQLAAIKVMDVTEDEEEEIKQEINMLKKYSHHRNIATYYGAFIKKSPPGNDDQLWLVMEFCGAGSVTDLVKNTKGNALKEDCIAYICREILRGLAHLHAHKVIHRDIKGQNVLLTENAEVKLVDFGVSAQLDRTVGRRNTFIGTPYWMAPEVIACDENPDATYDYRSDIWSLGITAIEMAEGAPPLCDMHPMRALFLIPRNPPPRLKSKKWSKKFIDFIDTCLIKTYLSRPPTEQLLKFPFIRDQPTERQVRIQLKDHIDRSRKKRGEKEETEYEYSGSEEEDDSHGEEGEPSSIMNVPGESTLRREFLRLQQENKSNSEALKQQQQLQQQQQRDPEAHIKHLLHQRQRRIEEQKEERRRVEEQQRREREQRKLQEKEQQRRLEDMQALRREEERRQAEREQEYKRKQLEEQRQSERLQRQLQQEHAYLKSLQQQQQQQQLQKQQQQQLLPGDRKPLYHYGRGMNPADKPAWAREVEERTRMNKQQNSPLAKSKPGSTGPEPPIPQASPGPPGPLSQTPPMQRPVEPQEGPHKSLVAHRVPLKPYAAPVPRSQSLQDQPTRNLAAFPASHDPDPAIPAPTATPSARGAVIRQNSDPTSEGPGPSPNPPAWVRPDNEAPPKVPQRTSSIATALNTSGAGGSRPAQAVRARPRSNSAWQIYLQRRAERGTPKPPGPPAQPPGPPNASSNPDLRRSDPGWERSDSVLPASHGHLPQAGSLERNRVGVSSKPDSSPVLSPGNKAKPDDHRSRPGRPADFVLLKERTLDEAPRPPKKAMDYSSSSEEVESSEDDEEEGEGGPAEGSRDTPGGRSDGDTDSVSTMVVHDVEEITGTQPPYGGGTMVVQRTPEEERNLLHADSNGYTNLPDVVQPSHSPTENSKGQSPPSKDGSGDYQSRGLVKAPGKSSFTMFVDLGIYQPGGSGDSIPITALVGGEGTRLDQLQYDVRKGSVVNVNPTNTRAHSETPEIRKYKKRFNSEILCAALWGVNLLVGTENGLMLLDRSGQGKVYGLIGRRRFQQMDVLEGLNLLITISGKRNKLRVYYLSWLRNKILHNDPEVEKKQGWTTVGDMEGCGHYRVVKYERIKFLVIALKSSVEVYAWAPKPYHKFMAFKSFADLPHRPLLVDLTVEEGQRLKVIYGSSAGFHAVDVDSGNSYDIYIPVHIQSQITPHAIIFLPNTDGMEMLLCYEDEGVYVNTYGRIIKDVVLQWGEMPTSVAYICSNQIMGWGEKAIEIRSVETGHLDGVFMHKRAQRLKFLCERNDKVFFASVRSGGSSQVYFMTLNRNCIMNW

[5] = biological target: Misshapen-like kinase 1 (Homo sapiens) (UniProt Q8N4C8); details: at 1 µM
[6] = biological target: T1, Serine/threonine-protein kinase 4 (Homo sapiens) (UniProt Q13043); details: at 0.1 µM
T1 sequence (whole entry): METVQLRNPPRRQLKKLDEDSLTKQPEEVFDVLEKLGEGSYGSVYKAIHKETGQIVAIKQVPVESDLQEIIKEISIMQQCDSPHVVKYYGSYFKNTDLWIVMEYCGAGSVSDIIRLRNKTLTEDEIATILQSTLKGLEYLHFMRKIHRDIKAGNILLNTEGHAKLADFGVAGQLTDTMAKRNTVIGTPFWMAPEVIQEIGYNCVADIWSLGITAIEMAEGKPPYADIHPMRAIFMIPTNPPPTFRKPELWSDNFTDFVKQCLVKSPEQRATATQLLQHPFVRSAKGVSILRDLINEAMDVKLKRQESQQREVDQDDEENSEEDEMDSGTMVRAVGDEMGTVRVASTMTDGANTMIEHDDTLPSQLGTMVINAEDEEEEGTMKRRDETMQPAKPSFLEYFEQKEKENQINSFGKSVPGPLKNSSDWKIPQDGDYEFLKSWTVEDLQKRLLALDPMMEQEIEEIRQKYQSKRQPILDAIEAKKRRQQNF

[7] = biological target: T1, Serine/threonine-protein kinase 4 (Homo sapiens); details: at 1 µM
[8] = biological target: T2, Serine/threonine-protein kinase 3 (Homo sapiens) (UniProt Q13188); details: at 0.1 µM
T2 sequence (whole entry): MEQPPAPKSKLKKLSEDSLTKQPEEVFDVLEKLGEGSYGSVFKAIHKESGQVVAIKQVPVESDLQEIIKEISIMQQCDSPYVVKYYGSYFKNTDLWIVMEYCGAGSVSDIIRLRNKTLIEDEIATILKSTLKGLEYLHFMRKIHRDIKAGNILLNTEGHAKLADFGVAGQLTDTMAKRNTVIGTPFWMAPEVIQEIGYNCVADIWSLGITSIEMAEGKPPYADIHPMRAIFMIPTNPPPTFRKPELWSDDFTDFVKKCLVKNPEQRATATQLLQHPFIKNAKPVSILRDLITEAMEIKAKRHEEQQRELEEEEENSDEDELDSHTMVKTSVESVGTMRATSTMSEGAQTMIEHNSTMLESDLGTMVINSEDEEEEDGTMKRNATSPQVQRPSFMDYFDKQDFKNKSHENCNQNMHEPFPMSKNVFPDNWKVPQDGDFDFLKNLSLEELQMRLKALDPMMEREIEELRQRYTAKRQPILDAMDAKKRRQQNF

[9] = biological target: T2, Serine/threonine-protein kinase 3 (Homo sapiens); details: at 1 µM
[10] = biological target: Serine/threonine-protein kinase 26 (Homo sapiens) (UniProt Q9P289); details: at 0.1 µM
Sequence of Serine/threonine-protein kinase 26 (Homo sapiens) (Q9P289 2-416 limits assumed): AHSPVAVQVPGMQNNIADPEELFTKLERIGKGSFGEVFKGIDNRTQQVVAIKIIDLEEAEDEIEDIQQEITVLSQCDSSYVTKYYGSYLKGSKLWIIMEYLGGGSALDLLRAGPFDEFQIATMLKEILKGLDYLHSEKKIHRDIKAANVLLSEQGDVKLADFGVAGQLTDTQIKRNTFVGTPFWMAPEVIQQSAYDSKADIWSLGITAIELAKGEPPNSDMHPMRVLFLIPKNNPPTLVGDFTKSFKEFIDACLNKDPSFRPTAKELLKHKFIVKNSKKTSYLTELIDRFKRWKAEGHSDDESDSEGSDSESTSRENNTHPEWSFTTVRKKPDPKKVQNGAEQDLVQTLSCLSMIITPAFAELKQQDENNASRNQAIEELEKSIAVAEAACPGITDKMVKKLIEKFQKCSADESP

Sequence of Dual specificity mitogen-activated protein kinase kinase 1 (Homo sapiens) (Q02750 whole entry): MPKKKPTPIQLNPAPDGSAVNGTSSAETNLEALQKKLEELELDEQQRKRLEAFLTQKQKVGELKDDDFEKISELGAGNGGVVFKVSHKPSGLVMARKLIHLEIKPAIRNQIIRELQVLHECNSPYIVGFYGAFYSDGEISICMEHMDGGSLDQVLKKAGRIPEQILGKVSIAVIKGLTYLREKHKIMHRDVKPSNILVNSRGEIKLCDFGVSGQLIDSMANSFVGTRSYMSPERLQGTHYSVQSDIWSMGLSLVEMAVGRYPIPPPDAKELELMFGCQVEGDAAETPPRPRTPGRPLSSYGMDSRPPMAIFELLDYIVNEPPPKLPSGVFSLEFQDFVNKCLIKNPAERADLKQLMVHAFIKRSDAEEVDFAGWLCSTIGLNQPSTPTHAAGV
Sequence of Mitogen-activated protein kinase kinase kinase kinase 4 (Homo sapiens) (O95819 2-1239 limits assumed): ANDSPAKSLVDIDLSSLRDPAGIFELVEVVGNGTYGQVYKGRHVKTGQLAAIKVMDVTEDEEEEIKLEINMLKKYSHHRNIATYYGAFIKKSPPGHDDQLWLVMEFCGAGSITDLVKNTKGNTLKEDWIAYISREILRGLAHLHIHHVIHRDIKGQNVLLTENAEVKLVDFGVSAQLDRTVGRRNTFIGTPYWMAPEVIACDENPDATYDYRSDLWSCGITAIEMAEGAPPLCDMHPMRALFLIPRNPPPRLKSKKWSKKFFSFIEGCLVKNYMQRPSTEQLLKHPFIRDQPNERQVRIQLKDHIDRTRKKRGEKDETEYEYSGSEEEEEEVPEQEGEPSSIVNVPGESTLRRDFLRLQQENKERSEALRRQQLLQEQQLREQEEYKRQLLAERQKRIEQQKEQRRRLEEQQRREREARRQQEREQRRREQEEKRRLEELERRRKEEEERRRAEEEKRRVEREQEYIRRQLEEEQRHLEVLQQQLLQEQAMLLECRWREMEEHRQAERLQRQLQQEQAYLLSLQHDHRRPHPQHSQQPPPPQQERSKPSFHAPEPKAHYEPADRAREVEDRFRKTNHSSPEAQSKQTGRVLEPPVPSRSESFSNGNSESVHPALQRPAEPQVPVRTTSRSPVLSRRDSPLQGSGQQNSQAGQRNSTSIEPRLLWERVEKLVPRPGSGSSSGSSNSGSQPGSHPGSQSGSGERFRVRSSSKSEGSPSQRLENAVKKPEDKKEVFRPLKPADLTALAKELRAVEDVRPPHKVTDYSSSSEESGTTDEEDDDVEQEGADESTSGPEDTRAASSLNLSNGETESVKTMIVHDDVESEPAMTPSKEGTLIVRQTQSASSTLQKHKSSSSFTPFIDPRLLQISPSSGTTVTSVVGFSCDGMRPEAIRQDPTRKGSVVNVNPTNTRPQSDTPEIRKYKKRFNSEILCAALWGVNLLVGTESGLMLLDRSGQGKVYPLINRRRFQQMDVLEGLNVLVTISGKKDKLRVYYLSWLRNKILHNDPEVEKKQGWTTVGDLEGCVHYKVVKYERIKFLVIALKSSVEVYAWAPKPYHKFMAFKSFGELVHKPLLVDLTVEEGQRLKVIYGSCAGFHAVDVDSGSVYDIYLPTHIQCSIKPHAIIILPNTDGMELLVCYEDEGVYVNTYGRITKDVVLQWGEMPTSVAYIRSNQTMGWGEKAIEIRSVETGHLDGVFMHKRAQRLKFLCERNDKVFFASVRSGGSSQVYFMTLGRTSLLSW

SMILES | inhibition [1] [%] | inhibition [2] [%] | inhibition [3] [%] | inhibition [4] [%] | inhibition [5] [%] | inhibition [6] [%] | inhibition [7] [%] | inhibition [8] [%] | inhibition [9] [%] | inhibition [10] [%]
O=C1NC(=O)C(c2cccc(Cl)c2)=C1Nc1ccc(Cl)c(C(=O)O)c1 | 8.37 | 5.3 | 2.84 | 4.74 | 7.9 | 5.13 | 7.28 | 6.05 | 9.28 | 0.55
COc1ccc2cc(-c3c(-c4ccncc4)nc(-c4ccc(S(C)(=O)=O)cc4C)n3C)ccc2c1 | 14.8 | 6.08 | 4.97 | 6.31 | 13.9 | 2.82 | 8.72 | 4.72 | 12.6 | -0.63
COc1cccc(-n2cnc3c(N/N=C/c4ccncc4)ncnc32)c1 | 16.9 | -0.13 | -0.71 | 2.27 | 16.9 | 3.6 | 7.14 | 4.46 | 7.42 | 0.98
Fc1ccc(-c2ncn(C3CCNCC3)c2-c2ccnc(Oc3ccc(Oc4ccccc4)cc3)n2)cc1 | 7.43 | 4.35 | 7.53 | 5.29 | 9.38 | 2.43 | 4.68 | 4.83 | 5.3 | -1.41
O=C(Nc1n[nH]c2cc(-c3cc(F)ccc3F)ccc12)C1CC1 | 58.7 | 4.62 | 4.19 | 11.6 | 45.7 | 1.85 | 4.03 | 2.46 | 3.81 | -1.29
NS(=O)(=O)c1ccc(N/N=C2\C(=O)Nc3ccc(-c4cnco4)cc32)cc1 | 77.6 | 2.18 | 5.31 | 51.6 | 75.8 | 43.8 | 76.8 | 33.4 | 73.2 | 0.61
COc1cccc(/C=N/Nc2ncnc3c2cnn3-c2cccc(OC)c2)c1 | 10.8 | 3.68 | 2.66 | 5.65 | 10.9 | 2.42 | 3.52 | 3.29 | 3.95 | -3.41
CS(=O)(=O)CCNCc1ccc(-c2ccc3ncnc(Nc4ccc(OCc5ccccc5)c(Br)c4)c3c2)o1 | 6.29 | 1.96 | 1.78 | 4.51 | 5.24 | 2.67 | 2.76 | 4.32 | 5.08 | -0.82
CCc1cccc(CC)c1/C=C/c1cncc(C(=O)NC)c1 | 7.49 | 2.63 | 2.68 | 3.66 | 6.06 | 5.37 | 5.19 | 5.6 | 3.95 | -0.96
CN(C)CCCNc1nccc(-c2c(-c3ccc(F)cc3)nn3cc(C(F)(F)F)ccc23)n1 | 10.6 | 1.86 | 2.52 | 5.22 | 7.76 | 2.92 | 4.75 | 3.38 | 3.61 | -0.11
FC(F)(F)c1cccc(Nc2nccc(-c3cnn4nc(-c5ccccc5)ccc34)n2)c1 | 3.3 | 2.8 | 3.14 | 3.38 | 3.06 | 1.12 | 3.6 | 3.94 | 3.81 | 0.42
COc1cc(Nc2ncc3c(C)nc(-c4cccc(Oc5ccccc5)c4)n3n2)cc(OC)c1OC | 5.36 | 2.88 | 9.12 | 1.96 | 2.84 | 5.41 | 6.48 | 5.14 | 4.82 | -0.33
O=C(Nc1n[nH]c2nc(-c3ccc(O)cc3)c(Br)cc12)C1CC1 | 75.2 | 7.68 | 8.1 | 26.4 | 67.7 | 5.36 | 10.2 | 6.31 | 10.6 | 4.96
Cc1nnc(-c2ccc(C)c(-c3ccc(C(=O)NCc4ccc(Cl)cc4)cc3)c2)o1 | 5.28 | 6.35 | 4.13 | 5.42 | 5.04 | 3.28 | 4.86 | 4.12 | 5.51 | -1.19
c1ccc(Oc2ccc(Nc3ncc(-c4ccccc4)o3)cc2)cc1 | 6.86 | 0.88 | 1.76 | 3.49 | 7.84 | 1.03 | 1.83 | 0.33 | 0.37 | -1.17
Clc1ccc(CNc2nccc(-c3cnn4ncccc34)n2)cc1 | 16.3 | 0.08 | 2.12 | 1.36 | 10.7 | 3.22 | 5.84 | 2.53 | 3.57 | -0.31
COc1ccc2ncn(-c3cc(O[C@H](C)c4ccccc4Cl)c(C(N)=O)s3)c2c1 | 5.82 | 2.51 | 2.76 | 5.84 | 5.42 | 3.89 | 13 | 6.32 | 13.2 | -2.67

SMILES | inhibition [1] [%] | inhibition [2] [%] | inhibition [3] [%] | inhibition [4] [%] | inhibition [5] [%] | inhibition [6] [%] | inhibition [7] [%] | inhibition [8] [%] | inhibition [9] [%] | inhibition [10] [%]
COc1cc2ncn(-c3cc(OCc4cccs4)c(C(N)=O)s3)c2cc1OC | 67.2 | 3.5 | 2.83 | 18 | 63.5 | 20.6 | 65.5 | 19.5 | 62.6 | 2.25
Cc1ccc(NC(=O)c2ccoc2)cc1-c1ccc(C(=O)NCC2CC2)cc1 | 1.38 | 2.89 | 2.27 | 2.91 | 1.4 | 4.29 | 2.08 | 4.78 | 4.5 | -1.09
O=C1Nc2ccccc2/C1=C/Nc1ccc(-n2cncn2)cc1 | 65.8 | 6.13 | 6.15 | 15.3 | 56.5 | 14.9 | 54.4 | 9.7 | 35.7 | -0.63
NS(=O)(=O)c1ccc(Nc2cc(-c3ccc(O)c(F)c3)n[nH]2)cc1 | 76.2 | -2.69 | -3.65 | 11.6 | 65.7 | -1.34 | 12.6 | -1.84 | 9.64 | 0.95
C[C@@H](Oc1cc(-n2cnc3ccc(OCC4CCN(C)CC4)cc32)sc1C(N)=O)c1ccccc1Cl | 11.6 | 6.35 | 5.61 | 6.3 | 10.1 | 14.8 | 56.7 | 11.7 | 39.7 | -8.39
COc1cc(Nc2ncc(-c3ccccc3)o2)cc(OC)c1OC | 26.4 | -0.87 | 0.69 | 0.26 | 17.3 | -2.33 | 0 | -4.02 | -1.87 | -0.19
COc1ccc(C2=C(N3CCc4ccccc43)C(=O)NC2=O)cc1 | 12.6 | 5.11 | 4.03 | 7.89 | 11 | 7.03 | 7.64 | 6.94 | 6.17 | -0.57
CN(C)CCOc1ccc(-c2cc(-c3ccc4c(c3)CCC4=NO)c(-c3ccncc3)o2)cc1 | 17.3 | 1.44 | 2.23 | 0.59 | 12.5 | -0.36 | 0.8 | -1.52 | 1.19 | 0.59
NC(=O)c1cc(-c2ccncc2)cc(-c2ccccc2)c1N | 32.3 | 6.3 | 5.89 | 11.2 | 26.1 | 3.19 | 6.8 | 3.96 | 3.58 | -0.07
Nc1nccc(-c2c(-c3ccc(F)cc3)ncn2C2CCC(O)CC2)n1 (stereo not given) | 72.8 | -3.17 | -3.2 | 6.81 | 62.4 | 0.86 | 22 | -0.05 | 14.6 | 0.75
CCC(=O)Nc1ccc(C)c(-c2ccc(C(=O)NCC3CC3)cc2)c1 | 5.43 | 3.72 | 2.87 | 7.03 | 5.64 | 2.76 | 3.12 | 3.02 | 2.84 | -1.82
COc1cc(Nc2ncc3c(C)nc(-c4cccc(C(F)(F)F)c4)n3n2)cc(OC)c1OC | 34 | 4.45 | 10.7 | 10.5 | 29.2 | 7.12 | 17.8 | 6.69 | 13.2 | 0.97
COc1cc(N2CCN(C(C)C)CC2)ccc1Nc1nc(Nc2ccc(F)cc2C(=O)NC[C@@H](O)CO)c2cc[nH]c2n1 | 13.6 | 6.5 | 5.77 | 7.5 | 12 | 4.86 | 6.99 | 6.36 | 7.9 | -1.23
COC(=O)Nc1nc2ccc(Sc3ccc(NC(=O)Nc4cc(C(F)(F)F)ccc4F)cc3)cc2[nH]1 | 7.12 | -0.42 | 0.12 | 0.07 | 0.67 | 2.61 | 3.26 | 2.16 | 1.83 | 1.18
COc1ccc(-c2ccc3c(NC(=O)C4CC4)n[nH]c3n2)cc1 | 33 | 2.82 | 2.1 | 5.24 | 21.8 | 2.12 | 4.96 | 2.09 | 5.21 | -1.38
O=C1Nc2ccc(I)cc2C1=Cc1cc(Br)c(O)c(Br)c1 | 83.7 | 3.38 | 3.62 | 18.9 | 73.2 | 3.39 | 17.2 | 3.5 | 19.5 | 0.13
NC(=O)c1ccc(Oc2nccc(-c3c(-c4ccc(F)cc4)ncn3C3CCNCC3)n2)cc1 | 3.93 | 4.51 | 4.62 | 6.11 | 6.81 | 4.07 | 4.99 | 8.2 | 7.98 | -1.23
